This passage reports binding signal results from publication PMC7862700, “An all-to-all approach to the identification of sequence-specific readers for epigenetic DNA modifications on cytosine”.

What all share (assay): DAPPL (digital affinity profiling via proximity ligation, sequencing); 10 mM Tris-HCl pH 7.5, 50 mM NaCl, 1 mM DTT, 4% glycerol, room temperature, 30 min; GST-TFs on glutathione beads, 16-mer random dsDNA library, 0.1% formaldehyde crosslink after washing; high values mean tight binding
Holding throughout (settings): protein: recombinant; tags: N-terminal GST; dsDNA, one strand shown

The target of one experiment is T1, FEV (Homo sapiens, UniProt Q99581 1-238).
T1 sequence: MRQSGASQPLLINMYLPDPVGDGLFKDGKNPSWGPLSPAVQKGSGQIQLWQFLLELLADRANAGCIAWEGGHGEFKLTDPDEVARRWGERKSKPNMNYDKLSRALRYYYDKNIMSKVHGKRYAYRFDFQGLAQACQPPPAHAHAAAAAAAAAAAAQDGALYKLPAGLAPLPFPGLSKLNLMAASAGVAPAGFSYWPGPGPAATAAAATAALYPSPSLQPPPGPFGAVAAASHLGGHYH
The method in brief: (§1)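 Beads coated with glutathione captured GST-fused human transcription factors that had been expressed in yeast, and the factors were then given DNA barcodes and pooled with a tag-only sample. The pools were incubated with 200 nmole of a random double-stranded 16-mer DNA library in Tris/NaCl/DTT/glycerol buffer for 30 min at room temperature, washed, crosslinked with 0.1% formaldehyde and proximity-ligated with BsaI/T4 ligase at 37 °C for 1 h. PCR amplification and Illumina NextSeq500 sequencing came last. Binding signal is each hexamer's read frequency for a factor divided by its frequency for the tag-only sample.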

The target of another experiment is ETV5 (Homo sapiens, UniProt P41161 1-510). In a few lines:
as §1

Another experiment addresses T2, SPIC (Homo sapiens, UniProt Q8N5J4 1-248).
T2 sequence: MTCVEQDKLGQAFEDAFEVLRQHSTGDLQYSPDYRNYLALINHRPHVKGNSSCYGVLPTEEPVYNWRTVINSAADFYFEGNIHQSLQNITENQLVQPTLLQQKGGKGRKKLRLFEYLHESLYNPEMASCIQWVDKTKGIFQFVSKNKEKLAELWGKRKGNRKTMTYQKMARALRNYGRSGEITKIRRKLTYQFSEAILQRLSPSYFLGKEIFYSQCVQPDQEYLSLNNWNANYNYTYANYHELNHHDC
The method in brief:
as §1

The next experiment addresses ELF4 (Homo sapiens, UniProt Q99607 1-663). In a few lines: as §1
The target of a further experiment is T3, ELK4 (Homo sapiens, UniProt P28324-2 1-405).
T3 sequence: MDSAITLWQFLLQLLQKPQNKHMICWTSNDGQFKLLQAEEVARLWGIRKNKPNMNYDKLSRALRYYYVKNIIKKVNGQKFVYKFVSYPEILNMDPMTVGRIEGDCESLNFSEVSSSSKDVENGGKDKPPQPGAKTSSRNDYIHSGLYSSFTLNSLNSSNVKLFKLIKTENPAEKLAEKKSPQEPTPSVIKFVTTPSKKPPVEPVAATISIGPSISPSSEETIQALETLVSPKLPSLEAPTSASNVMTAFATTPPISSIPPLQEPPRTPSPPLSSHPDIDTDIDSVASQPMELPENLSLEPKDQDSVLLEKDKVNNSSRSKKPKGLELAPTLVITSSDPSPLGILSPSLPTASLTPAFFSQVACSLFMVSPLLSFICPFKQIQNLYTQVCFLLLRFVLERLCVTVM
The method in brief:
as §1

The next experiment has as its target T4, ETV2 (Homo sapiens, UniProt O00321 1-342).
T4 sequence: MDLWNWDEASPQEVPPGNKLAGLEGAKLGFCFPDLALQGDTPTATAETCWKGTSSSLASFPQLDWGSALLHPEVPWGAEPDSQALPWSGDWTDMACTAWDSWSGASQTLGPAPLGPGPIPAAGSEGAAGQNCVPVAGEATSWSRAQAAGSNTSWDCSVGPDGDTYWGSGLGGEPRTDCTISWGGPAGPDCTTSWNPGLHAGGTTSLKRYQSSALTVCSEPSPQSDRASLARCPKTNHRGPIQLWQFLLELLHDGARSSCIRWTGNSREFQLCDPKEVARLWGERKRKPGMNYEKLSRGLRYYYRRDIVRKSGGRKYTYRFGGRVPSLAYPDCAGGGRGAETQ
The method in brief: as §1

The next experiment has as its target CRX (Homo sapiens, UniProt O43186 1-299). The method in brief:
as §1

Another experiment deals with ETV1 (Homo sapiens, UniProt P50549 1-477). The method in brief: as §1
ETV1, sequence (P50549 whole entry): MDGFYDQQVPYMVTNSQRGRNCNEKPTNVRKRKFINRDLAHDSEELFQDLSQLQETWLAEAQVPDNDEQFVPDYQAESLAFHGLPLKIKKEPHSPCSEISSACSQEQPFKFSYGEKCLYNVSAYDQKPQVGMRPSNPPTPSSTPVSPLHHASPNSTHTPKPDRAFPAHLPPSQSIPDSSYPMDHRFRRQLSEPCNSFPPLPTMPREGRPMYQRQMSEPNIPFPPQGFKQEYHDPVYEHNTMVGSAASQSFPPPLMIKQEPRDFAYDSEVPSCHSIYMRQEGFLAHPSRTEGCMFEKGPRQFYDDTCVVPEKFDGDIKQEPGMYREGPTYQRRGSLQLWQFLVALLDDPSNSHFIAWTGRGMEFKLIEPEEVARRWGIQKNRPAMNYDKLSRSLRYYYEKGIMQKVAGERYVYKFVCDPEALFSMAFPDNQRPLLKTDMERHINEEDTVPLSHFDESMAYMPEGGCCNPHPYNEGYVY
A further experiment concerns the target T5, ELF3 (Homo sapiens, UniProt P78545 1-371).
T5 sequence: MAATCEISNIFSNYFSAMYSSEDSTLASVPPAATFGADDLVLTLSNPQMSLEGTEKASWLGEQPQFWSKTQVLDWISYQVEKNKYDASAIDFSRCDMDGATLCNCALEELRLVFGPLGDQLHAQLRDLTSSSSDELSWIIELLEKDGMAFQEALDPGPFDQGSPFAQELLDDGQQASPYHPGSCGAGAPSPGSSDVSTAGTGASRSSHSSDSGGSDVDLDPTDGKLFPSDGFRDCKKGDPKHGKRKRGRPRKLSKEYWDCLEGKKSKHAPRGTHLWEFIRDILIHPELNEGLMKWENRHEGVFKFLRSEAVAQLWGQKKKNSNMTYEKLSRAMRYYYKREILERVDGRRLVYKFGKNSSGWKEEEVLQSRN
The method in brief:
as §1

ETV5, sequence (P41161 whole entry): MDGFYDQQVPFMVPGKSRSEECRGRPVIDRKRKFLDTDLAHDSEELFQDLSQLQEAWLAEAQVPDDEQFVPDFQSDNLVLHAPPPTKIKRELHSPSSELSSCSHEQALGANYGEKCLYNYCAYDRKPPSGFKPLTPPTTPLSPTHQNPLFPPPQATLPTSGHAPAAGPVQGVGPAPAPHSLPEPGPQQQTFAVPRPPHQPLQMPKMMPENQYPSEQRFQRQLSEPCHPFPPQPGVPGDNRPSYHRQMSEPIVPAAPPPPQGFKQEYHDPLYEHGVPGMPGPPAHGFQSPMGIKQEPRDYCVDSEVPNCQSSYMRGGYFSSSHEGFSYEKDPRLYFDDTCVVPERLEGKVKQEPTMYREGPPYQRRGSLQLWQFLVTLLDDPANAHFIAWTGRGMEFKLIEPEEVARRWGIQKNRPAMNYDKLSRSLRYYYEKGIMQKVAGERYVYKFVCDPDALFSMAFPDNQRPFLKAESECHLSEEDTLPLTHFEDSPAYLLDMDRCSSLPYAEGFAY
ELF4, sequence (Q99607 whole entry): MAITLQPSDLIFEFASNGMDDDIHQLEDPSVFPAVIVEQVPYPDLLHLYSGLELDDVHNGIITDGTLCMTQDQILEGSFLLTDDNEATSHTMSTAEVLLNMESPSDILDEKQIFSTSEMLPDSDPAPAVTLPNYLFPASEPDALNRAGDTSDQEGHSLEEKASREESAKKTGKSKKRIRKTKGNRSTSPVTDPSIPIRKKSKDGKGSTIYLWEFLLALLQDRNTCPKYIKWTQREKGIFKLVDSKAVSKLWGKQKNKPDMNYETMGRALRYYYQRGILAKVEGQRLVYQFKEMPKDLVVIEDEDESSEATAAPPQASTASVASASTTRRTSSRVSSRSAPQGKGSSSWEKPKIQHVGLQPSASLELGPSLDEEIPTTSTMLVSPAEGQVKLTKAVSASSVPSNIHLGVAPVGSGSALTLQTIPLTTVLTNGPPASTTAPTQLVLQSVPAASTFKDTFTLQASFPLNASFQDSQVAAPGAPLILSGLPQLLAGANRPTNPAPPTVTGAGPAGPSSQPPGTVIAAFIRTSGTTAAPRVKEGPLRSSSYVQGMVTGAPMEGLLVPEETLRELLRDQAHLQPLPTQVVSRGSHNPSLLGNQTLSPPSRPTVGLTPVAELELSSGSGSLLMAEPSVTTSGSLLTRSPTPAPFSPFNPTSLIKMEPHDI
CRX, sequence (O43186 whole entry): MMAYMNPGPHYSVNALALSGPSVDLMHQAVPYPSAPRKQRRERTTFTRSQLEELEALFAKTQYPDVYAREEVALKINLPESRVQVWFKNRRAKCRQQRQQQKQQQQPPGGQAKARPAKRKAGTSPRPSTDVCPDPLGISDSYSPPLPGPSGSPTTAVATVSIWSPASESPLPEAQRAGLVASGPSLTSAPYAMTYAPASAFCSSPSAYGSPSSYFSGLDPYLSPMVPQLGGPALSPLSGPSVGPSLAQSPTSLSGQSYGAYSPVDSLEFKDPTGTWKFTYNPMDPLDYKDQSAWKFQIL

For CCGTAT, the binding signal was 1.14 fold enrichment (6-mer frequency, TF over GST control) with FEV; 1.23 fold enrichment (6-mer frequency, TF over GST control) with ETV5; 1.29 fold enrichment (6-mer frequency, TF over GST control) with SPIC; 1.17 fold enrichment (6-mer frequency, TF over GST control) with ELF4; 1.27 fold enrichment (6-mer frequency, TF over GST control) with ELK4; 1.34 fold enrichment (6-mer frequency, TF over GST control) in the experiment with ETV2. For the same sequence, the binding signal with CRX was 1 fold enrichment (6-mer frequency, TF over GST control); with ETV1 it was 1.19 fold enrichment (6-mer frequency, TF over GST control).

For CAACGC, the binding signal with FEV was 1.06 fold enrichment (6-mer frequency, TF over GST control); in the experiment with ETV5, 1.01 fold enrichment (6-mer frequency, TF over GST control); with SPIC it was 1.1 fold enrichment (6-mer frequency, TF over GST control); with ELF4, 1.11 fold enrichment (6-mer frequency, TF over GST control); with ELK4, 1.03 fold enrichment (6-mer frequency, TF over GST control); with ETV2 it was 1.1 fold enrichment (6-mer frequency, TF over GST control). The binding signal with ETV1 was 1.05 fold enrichment (6-mer frequency, TF over GST control).

Regarding ACACTG, the binding signal in the experiment with FEV was 1.01 fold enrichment (6-mer frequency, TF over GST control); with ETV5, 1.07 fold enrichment (6-mer frequency, TF over GST control); with SPIC, 1.3 fold enrichment (6-mer frequency, TF over GST control); with ELF4, 1.03 fold enrichment (6-mer frequency, TF over GST control); with ELK4, 1.14 fold enrichment (6-mer frequency, TF over GST control); with ETV2 it was 1.04 fold enrichment (6-mer frequency, TF over GST control). In addition, the binding signal with ETV1 was 1.15 fold enrichment (6-mer frequency, TF over GST control).

Take CGCTGC: the binding signal is 1.14 fold enrichment (6-mer frequency, TF over GST control) with FEV; 1.18 fold enrichment (6-mer frequency, TF over GST control) with ETV5; 1.21 fold enrichment (6-mer frequency, TF over GST control) with SPIC; 1.1 fold enrichment (6-mer frequency, TF over GST control) with ELF4; 1.2 fold enrichment (6-mer frequency, TF over GST control) with ELK4; 1.03 fold enrichment (6-mer frequency, TF over GST control) with ELF3. Besides, the binding signal with ETV1 was 1.21 fold enrichment (6-mer frequency, TF over GST control).

Turning to CGGTAT, the binding signal with FEV is 1.08 fold enrichment (6-mer frequency, TF over GST control); in the experiment with ETV5, 1.06 fold enrichment (6-mer frequency, TF over GST control); with SPIC it was 1.08 fold enrichment (6-mer frequency, TF over GST control); with ELF4, 1.06 fold enrichment (6-mer frequency, TF over GST control); in the experiment with ELK4, 1.03 fold enrichment (6-mer frequency, TF over GST control); with ETV2 it was 1.31 fold enrichment (6-mer frequency, TF over GST control). The binding signal with ETV1 is 1.09 fold enrichment (6-mer frequency, TF over GST control).

Take GCCCGC: the binding signal with FEV was 1.11 fold enrichment (6-mer frequency, TF over GST control); with ETV5, 1.02 fold enrichment (6-mer frequency, TF over GST control); with SPIC, 1.34 fold enrichment (6-mer frequency, TF over GST control); with ELF4, 1.19 fold enrichment (6-mer frequency, TF over GST control); in the experiment with ELK4 it was 1.15 fold enrichment (6-mer frequency, TF over GST control); in the experiment with ETV2 it was 1.16 fold enrichment (6-mer frequency, TF over GST control). Besides, the binding signal with ETV1 is 1.06 fold enrichment (6-mer frequency, TF over GST control).

As for CCCATG, the binding signal with FEV was 1.06 fold enrichment (6-mer frequency, TF over GST control); with ETV5, 1.09 fold enrichment (6-mer frequency, TF over GST control); with SPIC it was 1.02 fold enrichment (6-mer frequency, TF over GST control); in the experiment with ELF4 it was 1.12 fold enrichment (6-mer frequency, TF over GST control); with ELK4 it was 1.18 fold enrichment (6-mer frequency, TF over GST control); with ETV2, 1.02 fold enrichment (6-mer frequency, TF over GST control). The binding signal with ETV1 was 1.01 fold enrichment (6-mer frequency, TF over GST control).

As for GCACTG, the binding signal in the experiment with FEV is 1.12 fold enrichment (6-mer frequency, TF over GST control); with ETV5, 1.05 fold enrichment (6-mer frequency, TF over GST control); in the experiment with SPIC, 1.08 fold enrichment (6-mer frequency, TF over GST control); with ELF4 it was 1.07 fold enrichment (6-mer frequency, TF over GST control); with ELK4, 1.03 fold enrichment (6-mer frequency, TF over GST control); with ETV2, 1.22 fold enrichment (6-mer frequency, TF over GST control). Besides, in the experiment with ETV1, the binding signal is 1.08 fold enrichment (6-mer frequency, TF over GST control).

On to GGTCCC, for which the binding signal was 1.1 fold enrichment (6-mer frequency, TF over GST control) in the experiment with FEV; 1.13 fold enrichment (6-mer frequency, TF over GST control) with ETV5; 1.18 fold enrichment (6-mer frequency, TF over GST control) in the experiment with SPIC; 1.16 fold enrichment (6-mer frequency, TF over GST control) with ELF4; 1.29 fold enrichment (6-mer frequency, TF over GST control) with ELK4; 1.16 fold enrichment (6-mer frequency, TF over GST control) with ETV2. The binding signal with ETV1 is 1.3 fold enrichment (6-mer frequency, TF over GST control).
